In PubChem BioAssay AID777 (Sanford-Burnham Center for Chemical Genomics, 2007) one finds inhibition data, which are given here for 63 molecules.

As a reminder, the inhibition is the change of the read-out against control, counted positive when it falls.

Molecules are shown by their SMILES. In all, about 96,000 compounds went through this assay and about 19,000 (20%) were called active. Not all results are given here. Unmarked numbers belong to inactive results.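 Rule for the calls: active = blocking of liver enzyme CYP2C9 beyond about 50% at 5 µM (limit read from the data); inactive = the rest.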

In the experiment the target is Cytochrome P450 2C9 (Homo sapiens) (UniProt P11712). Nature of the experiment: blockers of cytochrome P450 2C9 activity – biochemical, luminescence, ADME assay, primary screen (AID 777). The conditions noted are these: CYP2C9 Supersomes, luciferin-H conversion, at 5 µM, active compounds read high.
Cytochrome P450 2C9 (Homo sapiens), sequence (P11712 whole entry, looked up): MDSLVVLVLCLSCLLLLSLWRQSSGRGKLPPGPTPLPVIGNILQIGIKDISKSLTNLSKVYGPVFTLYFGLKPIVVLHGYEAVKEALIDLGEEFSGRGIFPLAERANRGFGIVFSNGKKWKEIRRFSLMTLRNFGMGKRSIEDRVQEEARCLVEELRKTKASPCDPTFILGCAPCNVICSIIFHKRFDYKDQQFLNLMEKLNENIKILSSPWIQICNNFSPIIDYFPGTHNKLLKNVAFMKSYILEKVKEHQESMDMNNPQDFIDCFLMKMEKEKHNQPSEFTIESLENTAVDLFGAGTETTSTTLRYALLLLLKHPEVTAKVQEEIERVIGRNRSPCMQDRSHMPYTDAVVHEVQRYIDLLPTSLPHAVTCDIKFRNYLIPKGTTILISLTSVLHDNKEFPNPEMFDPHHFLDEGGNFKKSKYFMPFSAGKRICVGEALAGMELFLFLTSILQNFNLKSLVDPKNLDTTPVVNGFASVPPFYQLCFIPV
Consider `CCOc1cc2[nH]c(=O)n(CCC(=O)NCc3ccc(OC)cc3)c(=O)c2cc1OCC`, for which the inhibition is -2.1%. As for `CC(=O)Oc1ccc2c(C)c(CC(C)O)c(=O)oc2c1` (stereo not drawn), the figure is -16%. The figure for `CC(=O)Oc1cccc(N2C(=O)CC(Nc3ccc(N4CCOCC4)cc3)C2=O)c1` (stereo not drawn) is 19.9%. As for `N#Cc1nc(COc2ccc(-c3ccccc3)cc2)oc1NCc1cccnc1`, the figure is 70.7% (active). Take `COc1ccc(-c2nn(-c3ccccc3)cc2C(=O)Nc2nc(CC(C)=O)ns2)cc1`: the inhibition is 10.8%. As for `Cc1cc([N+](=O)[O-])ccc1NCc1cccc([N+](=O)[O-])c1`, the figure is -1.6%; as for `CC(=O)Nc1nonc1-c1nc2ccccc2n1Cc1ccccn1`, 7.4%; as for `CCOC(=O)COc1cc(OCC(=O)OCC)c2c(=O)cc(-c3ccccc3)oc2c1`, 70.3% (active). Consider `CSc1ccccc1C(=O)Nc1cccc(C(C)=O)c1`, for which the inhibition was 27.8%. Take `Nc1ccc(SCCN2C(=O)c3ccccc3C2=O)cc1`: the inhibition was 71.9% (active).

Regarding `Cc1cc(C)c(C)c(S(=O)(=O)Nc2ccc(O)cc2)c1C`, the inhibition was -16.6%.

Consider `CC1(C)CC(CC(=O)O)C(=O)O1` (stereo not drawn), for which the inhibition was 4.1%. For `CC(C)C(=O)Nc1ccc2c(c1)oc1ccccc12`, the inhibition was 1.8%. The figure for `COc1cc(OC)cc(-c2nc3nc(C)c(CCC(=O)NCc4ccco4)c(C)n3n2)c1` is 15.8%. On to `O=C(O)CCCC(=O)Nc1ccccc1-n1ccnc1`, for which the inhibition is 0.8%. As for `Cc1occc1C(=O)Nc1nnc(C2CCCCC2)s1`, the figure is 0.6%; as for `O=C(CNS(=O)(=O)c1cccc(C(F)(F)F)c1)Nc1ccccc1F`, -19.7%; as for `O=C(c1cc2c(s1)CCC2)N1CCN(c2ccccc2)CC1`, 54.4% (active). As for `CCOC(=O)N1CCN(C(=O)CN(c2ccc(C)c(C)c2)S(=O)(=O)c2ccccc2)CC1`, the inhibition is 72.9% (active). The figure for `O=C(Nc1cccnc1)c1noc2c1CCCCC2` is 33.5%; for `O=P(c1cccs1)(c1cccs1)c1cccs1` it is 12.7%.

With `Cc1ccc(-c2csc3nnc(SCC(=O)NCc4ccco4)n23)cc1`, the inhibition was 40.9%. As for `O=Cc1c(N2CCN(c3cccc(Cl)c3)CC2)nc2ccccn2c1=O`, the figure is 49.1%; as for `N=c1ccn(CC(=O)NC(N)=O)c2ccccc12`, -0.4%; as for `COc1cc(C(=O)OC(C)C(=O)NCC2CCCCC2)cc(NC(=O)c2ccco2)c1OC` (stereo not drawn), 81.6% (active). Regarding `O=C(COc1ccc2c3c(c(=O)oc2c1)CCC3)NC1CCCCC1`, the inhibition is 73.7% (active). The figure for `Cc1cc(C)cc(N(CC(=O)Nc2c(C)n(C)n(-c3ccccc3)c2=O)S(C)(=O)=O)c1` is 16.3%; for `CCOc1cccc(NC(=O)C2CCCN(S(=O)(=O)c3ccc(OC)cc3)C2)c1` (stereo not drawn) it is 21.3%; for `Cc1cc(C)c2c(-n3cccc3)c(NC(=O)OCc3ccccc3)sc2n1` it is 13.2%. The figure for `O=C1/C(=C/c2cccs2)CCc2ccccc21` is 72.8% (active); for `COC(=O)c1c(CCl)noc1C(=O)NC(C)C` it is -0.5%.

As to `CCc1c(C)nc2cc(C)[nH]n2c1=O`, the inhibition was 16.4%.

As to `Cc1ccc(NC(=O)CCN2CCc3ccccc3C2)cc1`, the inhibition is 11.4%. The figure for `Cc1cc(C)nc(NC(=O)C(C)N2C(=O)c3ccccc3C2=O)n1` (stereo not drawn) is -15.6%; for `CCOc1ccc(OCc2ccc(C(=O)Nc3cccc(C)n3)o2)cc1` it is 40.9%; for `O=C1CCCc2c1[nH]c1ccc(Br)cc21` it is 19.2%. Regarding `CCOC(=O)c1cc(NC(=O)c2ccc(Cl)cc2)c(=O)oc1-c1ccccc1`, the inhibition was -22.2%. For `CCOP1(=O)C=C(C(C)(C)C)OC1c1ccc(F)cc1` (stereo not drawn), the inhibition is -21.5%. On to `N#Cc1ccc(-c2ccc(Cl)cc2)nc1Oc1ccc(F)cc1`, for which the inhibition was 6.8%.

Consider `CCC(=O)Nc1ccccc1C(=O)N1CCN(Cc2ccccc2)CC1`, for which the inhibition was 15.3%. For the molecule `COC(=O)C(NC(C)=O)(Nc1nc2c(s1)CCCC2)C(F)(F)F` (stereo not drawn), the inhibition was 26.9%. Take `O=C(NCCN1CCN(Cc2ccccc2)CC1)c1cc2c(=O)[nH]c3ccccc3c2s1`: the inhibition was 31%. As for `COc1ccc(/C=N\NC(=O)c2sc(N)nc2C)cc1OC`, the figure is 5.4%. In the case of `CC1(C)CC(=O)C(C2=NC(C)(C)Cc3ccccc32)=C(O)C1`, the inhibition is 5.8%. Regarding `CC1=C(C(=O)Nc2ccccc2)C(c2cccs2)C(C#N)=C(SCC#N)N1` (stereo not drawn), the inhibition is 87.5% (active). Consider `O=C(Cn1c(-c2cncs2)nc2ccccc21)NC1CCCC1`, for which the inhibition was 2.4%. The figure for `COc1ccc(CN2CC(C(=O)NCCN3CCN(c4ccccc4F)CC3)CC2=O)cc1` (stereo not drawn) is -10.3%; for `COc1ccc(NC2CC(=O)N(C)C2=O)cc1` (stereo not drawn) it is 1.8%. With `Cc1ccc(S(=O)(=O)N(C)CC(=O)N2CCc3ccccc32)cc1`, the inhibition was -132%.

On to `CC(=O)c1cccc(NC(=O)c2ccncc2)c1`, for which the inhibition is 68.3% (active). Consider `COc1ccc(C(=O)CSc2n[nH]c(N)n2)cc1`, for which the inhibition is 2.8%.

On to `COc1ccc(Nc2nc(Cl)nc(NCc3ccco3)n2)cc1`, for which the inhibition is 5.9%. As for `Cc1cc(C(F)F)n2nc(C(=O)Nc3ccc(S(=O)(=O)NC45CC6CC(CC(C6)C4)C5)cc3)nc2n1`, the figure is 24.7%. For the molecule `O=P(c1ccc2c(c1)OCCO2)(N1CCOCC1)N1CCOCC1`, the inhibition was 24.8%. Regarding `CC(c1ccccn1)N(CCN(C)C)C(=S)Nc1ccccc1F` (stereo not drawn), the inhibition is -1.3%. The figure for `Cc1cc(SCC(=O)c2ccccc2)nc(SCC(=O)c2ccccc2)n1` is 66.3% (active); for `CCOC(=O)N1CCN(C(=O)c2ccc(S(=O)(=O)c3ccc(C)cc3)c(NC(C)=O)c2)CC1` it is -6.9%; for `Cc1cc(N2CCCC2)n2nc(C)c(-c3ccccc3)c2n1` it is -22.5%. As for `CN(C)/C=C(/C(=O)c1ccc(Cl)cc1)S(=O)(=O)c1ccccc1`, the inhibition is -9.5%. The figure for `Cc1nc(NC(=O)CCC(=O)O)sc1C(=O)N(C)C` is 24.5%.

Take `CCc1ccc(N(CC)c2ncnc3nc[nH]c23)cc1`: the inhibition was 3.4%. As for `COc1ccc(C)cc1NC(=O)c1[nH]c(C)c(C(C)=O)c1C`, the figure is 34%; as for `CC(=O)N1CCN(C(=O)c2cccc(S(=O)(=O)Nc3ccc(C)cc3)c2)CC1`, 0.3%.
